Results taken from PubChem BioAssay AID1212 (NMMLSC, 2008).
A number with no mark means an inactive call. The source made the active and inactive calls.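 The calls were made as follows: active = blocks over 60% of fluorescent estradiol binding at 10 µM; inactive = the rest.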

target: G-protein coupled estrogen receptor 1 (Homo sapiens) (UniProt Q99527); assay: GPR30 competitive binders vs fluorescent estrogen, primary screen, cell-based, Cos7 GPR30-GFP, flow cytometry, 10 µM (AID 1212); details: fluorescent estrogen competition, at 10 µM; stronger effect = higher value

SMILES	inhibition	outcome
O=C(O)c1ccc2c(c1)C1C=CCC1C(c1cccc([N+](=O)[O-])c1)N2 (stereo not drawn)	57%	
CC(=O)Oc1ccc(C2Nc3c(C(=O)O)ccc([N+](=O)[O-])c3C3C=CCC32)cc1 (stereo not drawn)	99% (active)	
CC(=O)c1ccc(N2Cc3ccccc3C2)cc1		inactive
CCc1cc2c3c(c(=O)oc2cc1OCC(=O)OC)CCCC3		inactive
COC(=O)c1ccc(OCc2c(C)noc2C)cc1	61% (active)	
COc1ccc(NS(=O)(=O)c2ccc3c(c2)[C@H]2C=CC[C@H]2[C@@H](c2ccc(F)cc2)N3)cc1	56%	
COc1cc([N+](=O)[O-])cc2c1NC(c1ccc(Br)cc1)C1CC=CC21 (stereo not drawn)		inactive
COc1cc([N+](=O)[O-])cc2c1NC(c1ccccc1)C1CC=CC21 (stereo not drawn)	34%	
CCCCc1cc2c(=O)c(-c3ccccn3)coc2cc1O	3%	
CCCOc1cc(OCCC)c2c3c(c(=O)oc2c1)CCCC3		inactive
O=C(O)COc1cc2oc(=O)c3c(c2cc1Cl)CCCC3		inactive
CC(=O)OC1CC2(C)C(=O)CCC2C2CCc3cc(O)ccc3C12 (stereo not drawn)		inactive
CC(C)COc1ccc2c(c1)c1c3n2CCNC3CCC1 (stereo not drawn)		inactive
CCCCOc1cc(OCCCC)c2c3c(c(=O)oc2c1)CCCC3	34%	
CC1(C)CC(=O)c2cn(-c3ccc(Cl)cc3)c(=N)c(C#N)c2C1		inactive
CCOC(=O)COc1cc2oc(=O)c3c(c2cc1CC)CCCC3		inactive
Cc1oc2ccc(OCC#N)cc2c1C(=O)OC(C)C		inactive
CCCCCCc1cc2c3c(c(=O)oc2cc1OCC(N)=O)CCC3		inactive
